PI5P4K alpha inh = inhibitors of human PI5P4K alpha; P48426; PI5P4Kalpha enzyme, ADP-Glo luminescence, 60 min; active compounds read low; max response, %; actives 1.2% (n = 330,000); active means max response of -50% or lower; inconclusive means between -30% and -50%; inactive means -30% or higher; further: value at the top dose of about 77 µM
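Single end-point luminescence (ADP-Glo) quantified ADP from PI5P4Kalpha turnover; ATP 5 microM final, 1 h at RT, 0.1% CHAPS and 0.28 mM EGTA in HEPES pH 7.4.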
Pin1 inh = human Pin1 inhibition. Q13526. actives 0.009% (n = 390,000). Pin1 FP peptide displacement, HiFluor488, 10 min. AID 504891. Potency, µM (series often up to 115 µM), for the others: at the top dose activity, negative = inhibition, most hits filed as inhibitors; active means well fitted inhibition curve with a large enough effect in the polarisation, with a control signal flat, not every such curve was filed as active; inconclusive means small, poorly fitted or top-dose-only effect, or effect the other way, or a change in a side signal; inactive means no such curve, though single readings can be large or run the other way; the % refers to the polarisation; further: potency means the concentration at half of the fitted maximal effect
PGK inhibitor = blocks T. brucei phosphoglycerate kinase. P07378. PGK/GAPDH coupled, Kinase-Glo luminescence, 60 min. Potency, µM (titrated, usually from 57.5 µM), for inactives: at the top dose activity change, negative = inhibition, most hits filed as inhibitors. actives 0.043% (n = 380,000). AID 602233; active means well fitted inhibition curve with a large enough effect; inconclusive means small, poorly fitted or top-dose-only effect; inactive means no such curve, though single readings can be large or run the other way; further: potency means the concentration at half of the fitted maximal effect; nearly all actives have a fitted effect of over 60% in size
Target sequence (P07378 whole entry, looked up): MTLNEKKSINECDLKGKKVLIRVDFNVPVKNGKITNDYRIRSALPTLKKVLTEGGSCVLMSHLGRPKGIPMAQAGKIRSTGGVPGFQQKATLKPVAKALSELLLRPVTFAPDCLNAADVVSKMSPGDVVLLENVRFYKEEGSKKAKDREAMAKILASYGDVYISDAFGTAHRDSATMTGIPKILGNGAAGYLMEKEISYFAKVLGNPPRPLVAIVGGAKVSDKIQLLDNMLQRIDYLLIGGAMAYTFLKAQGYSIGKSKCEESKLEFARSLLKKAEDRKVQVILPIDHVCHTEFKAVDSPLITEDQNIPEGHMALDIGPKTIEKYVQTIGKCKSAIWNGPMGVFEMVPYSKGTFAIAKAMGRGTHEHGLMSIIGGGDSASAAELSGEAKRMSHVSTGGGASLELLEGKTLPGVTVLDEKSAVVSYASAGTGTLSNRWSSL
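Luminescent ATP detection (Kinase-Glo Plus) follows a 60-minute room-temperature incubation, with wells lacking PGK as controls. Buffer: 100 mM TEA (pH 7.6), 5 mM MgCl2, 0.01% Tween-20. Coupling enzyme GAPDH (100 nM final) supplies unstable 1,3-BPG in-well.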
PI4K2A block = inhibitors of human PI4K2A | actives 0.13% (n = 420,000) | purified PI4K2A, ADP-Glo luminescence, 1 h; active compounds read low | activity change, negative = inhibition, % at 76.9 µM | Q9BTU6; in the data active means activity change below about -50%; inconclusive means mostly about -30% to -49%;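 further: -100% = wells without enzyme as full effect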
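Compounds are screened against recombinant PI4K2A using PI as substrate and ATP, the latter dispensed at 300 microM. Reactions run one hour at ambient temperature before ADP-Glo detection; full inhibition defined by wells lacking enzyme.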
An asterisk follows results filed as active; i = inactive; ? = inconclusive; . = no result shown. This is one part of a sample in which hits are shown more often than they occur. Unless noted, on the % scale 0 is the no-effect control and ±100 the full control effect.

SMILES	PI5P4K alpha inh	Pin1 inh	PGK inhibitor	PI4K2A block
Cc1cc2c(s1)c1cnn(Cc3cc(F)c(F)c(F)c3)c(=O)c1n2C	.	-7%	.	.
Cc1c(Br)cc(F)c([S+](=O)([O-])N2CCN([S+](=O)([O-])c3ccc4c(c3)OCCO4)CC2)c1F	.	2%	.	.
COC/C=C/C1=CC2=CC(=O)C(C)(OC(=O)C3CCCC3)C(=O)C2=CO1 (centres undefined)	-65*	?	-18%	-27
Cc1ccc(NS(=O)(=O)c2ccc3c(c2)CCO3)cc1C	.	-1%	.	.
CCOc1ccccc1-c1nnc2n1N=C(c1ccc(OC)cc1)CS2	.	0%	.	.
O=C(N/N=C/c1c(O)n(-c2ccccc2Cl)c(=O)c2ccccc12)C1COc2ccccc2O1 (centres undefined)	-53*	?	8%	3
COc1cc(OC)c(NC(=O)CCc2c(C)nc3ncnn3c2C)cc1Cl	.	19%	-10%	0
O=C(COc1ccccc1/C=C1\SC(=O)NC1=O)Nc1ccccc1	?	-17%	-8%	-4
CCCCCNC(=O)C(c1ccc(C(F)(F)F)cc1)n1c(=O)c(-c2ccco2)nc2ccccc21 (centres undefined)	-60*	.	.	-4
O=c1[nH]c(=O)c2[nH]c(=O)n(-c3ccccc3)c2[nH]1	-57*	-19%	6%	-14
O=C(Nc1nnc(-c2ccc(Cl)cc2)o1)Nc1ccccc1Cl	-4	-3%	-4%	0
O=C(NCCCN1CCN(c2ccc(F)cc2)CC1)Nc1ccccc1	.	.	.	-6
COC(=O)CCCNC(=O)c1ccc(S(=O)(=O)NCc2ccco2)cc1	-3	-1%	-13%	1
COc1ccccc1NC(=O)CSc1ccc(-c2ccco2)nn1	-19	-9%	-4%	0
O=c1c2c([N+](=O)[O-])cc([N+](=O)[O-])cc2sn1Cc1ccccc1	-80*	1%	-5%	-7
COc1ccc(/C=N\NC(=O)C2C(=O)NCC2c2ccccc2)cc1O (centres undefined)	-57*	-5%	i	-5
COc1cc(/C=C2\SC(N)=NC2=O)cc(Br)c1O	-71*	?	-1%	3
COc1cc(/C=C2\SC(=S)N(CCCCC(=O)O)C2=O)ccc1OS(=O)(=O)c1ccc(C)cc1	6	.	-10%	-1
O=C1NC(=S)SC1=Cc1ccccc1Br	-72*	-3%	-4%	-2
C/C(N)=C(/C#N)C(=O)CSc1nnc(Nc2cccc(C)c2C)s1	-24	8%	-8%	-9
CCOc1ccc(/C=C/c2[nH]c(=O)[nH]c(=O)c2[N+](=O)[O-])cc1	?	3%	-7%	-2
Cc1ccc(OCC(=O)N/N=C/c2ccc([N+](=O)[O-])o2)cc1	.	-9%	.	-7
COC/C=C/c1cc(F)c(S(=O)(=O)N2CCN(S(=O)(=O)c3ccc4c(c3)OCCO4)CC2)cc1F	.	11%	.	.
O=C(CSc1n[nH]c(-c2ccccc2)n1)NC(=O)NCc1ccco1	-55*	?	-8%	-11
N#C/C(=N\Nc1ccc(S(=O)(=O)N2CCc3ccccc32)cc1)C(N)=S	-62*	1%	2%	-11
SMILES	PI5P4K alpha inh	Pin1 inh	PGK inhibitor	PI4K2A block
CCCCn1c(N)c(N(CCOC)C(=O)c2cc(-c3ccccc3)nc3ccccc23)c(=O)[nH]c1=O	7	4%	-8%	2
O=C(O)c1cccc(S(=O)(=O)N2CCN(S(=O)(=O)c3ccc4c(c3)OCCO4)CC2)c1	.	1%	.	.
Cc1ccsc1C(=O)Nc1ccc(C(=O)O)cc1	-9	6%	-22%	-74*
CC1=C(C(=O)OCc2ccccc2)C(c2ccc(Cl)cc2)NC(=O)N1CCCC(=O)O (centres undefined)	-100*	4%	i	-5
O=c1c2ccccc2nc2sc(Nc3ccc4c(c3)CCC4)nn12	.	68%	.	.
CC1CCC(C(C)C)C(OC(=O)C[n+]2cccc(C(N)=O)c2)C1 (centres undefined)	-75*	-4%	i	2
CN(C)c1ccc(C=c2c3cc([N+](=O)[O-])ccc3n3c2cc(-c2ccccc2)[n+]3C)cc1	-78*	?	-19%	-51*
O=C1C(=O)c2cccnc2-c2ncccc21	-22	.	.	-74*
N#C/C(=C/c1cc(Cl)c(O)c(Cl)c1)C(=O)N1CCCCC1	-94*	-2%	-9%	-21
O=C1C2C(C(=O)N1/N=C/c1cc([N+](=O)[O-])ccc1O)C1C=CC2C12CC2 (centres undefined)	.	27%	i	1
Oc1ccc(N=Nc2ccccc2-c2nn[nH]n2)c(O)c1	-63*	?	.	-9
